# Luciferase inh – blocks purified firefly luciferase enzyme activity; P08659; purified P. pyralis luciferase, luminescence, biochemical; Potency, µM (titrated, usually from 115 µM), actives largely listed as inhibitors; 76,000 tested, 2.5% active; AID 1347043; further: on the % scale 0 is the no-effect control and ±100 the full control effect; nearly all actives have a fitted effect of over 65% in size
#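 Luminescence read by CCD imaging after purified firefly luciferase (10nM final) was added to substrate buffer holding 10uM D-luciferin and 10uM ATP, pH 7.5, pre-dosed with compound.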
# HEK cytotox – HEK 293 cell cytotoxicity; HEK 293 viability, ATP luminescence (CellTiter-Glo), 48-72 h; Potency, µM (doses to about 115 µM), for the others: at the top dose activity change, negative = cytotoxicity, most hits filed as inhibitors; 94,000 tested, 6.6% active; AID 1345083; further: on the % scale 0 is the no-effect control and ±100 the full control effect; nearly all actives have a fitted effect of over 60% in size
#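 Pintool-delivered compounds were incubated with HEK 293 cells (250 cells/well) at 37 degree Celsius for 48 or 72 hr. ATP-dependent luminescence (CellTiter-Glo) then reported remaining viable cells.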
# NPR1 antag – blocks ANP-stimulated signaling of human Npr1 receptor. Potency, µM (top dose mostly 46.3 µM), without a hit: at the highest dose activity change, negative = inhibition, actives largely listed as inhibitors. 76,000 tested, 1.6% active. HEK293 hNpr1 GloSensor cGMP, ANP-stimulated luminescence; calls by dose curve; further: on the % scale 0 is the no-effect control and ±100 the full control effect; nearly all actives have a fitted effect of over 60% in size
#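 Compound pre-incubated 30 min at room temperature on GloSensor-loaded HEK293 cells stably carrying hNpr1 and the pGS-40F cGMP biosensor. Stimulation uses hNppA at 0.1 nM final; luminescence is taken at baseline and 20 min post-agonist.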
# GPT2 inhibitor – blocks human glutamate pyruvate transaminase 2; Q8TD30; 100,000 tested, 0.25% active; Potency, µM (titrated, usually from 57.7 µM), without a hit: at the top dose activity change, negative = inhibition, actives largely listed as inhibitors; Recombinant GPT2, coupled pyruvate oxidase/HRP Amplex Red fluorescence; further: on the % scale 0 is the no-effect control and ±100 the full control effect; nearly all actives have a fitted effect of over 60% in size
# Target sequence (Q8TD30 whole entry, looked up): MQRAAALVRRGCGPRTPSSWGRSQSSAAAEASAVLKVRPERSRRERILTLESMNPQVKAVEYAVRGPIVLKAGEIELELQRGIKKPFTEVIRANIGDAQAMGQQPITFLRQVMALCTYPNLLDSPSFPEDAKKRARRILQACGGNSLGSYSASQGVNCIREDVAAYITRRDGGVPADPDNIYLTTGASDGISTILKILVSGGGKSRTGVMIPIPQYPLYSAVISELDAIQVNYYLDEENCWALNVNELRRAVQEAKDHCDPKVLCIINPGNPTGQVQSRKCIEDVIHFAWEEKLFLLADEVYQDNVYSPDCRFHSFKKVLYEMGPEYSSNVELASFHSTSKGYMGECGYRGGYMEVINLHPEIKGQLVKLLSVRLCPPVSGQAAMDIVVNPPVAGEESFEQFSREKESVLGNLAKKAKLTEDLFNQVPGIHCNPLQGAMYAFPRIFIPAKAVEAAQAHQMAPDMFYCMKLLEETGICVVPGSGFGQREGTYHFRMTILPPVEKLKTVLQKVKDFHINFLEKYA
#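 Inhibition is scored from Amplex Red fluorescence generated when pyruvate oxidase and HRP act on pyruvate released by GPT2. Reactions contain 10ng/uL enzyme, 250uM a-KG and 2mM L-alanine and run 30 min at room temperature.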
# NIH3T3 tox – kills NIH 3T3 cells; 94,000 tested, 4.3% active; AID 1345082; NIH 3T3 viability, CellTiter-Glo ATP luminescence, 48-72 h; Potency, µM (top dose mostly 96.7 µM), for inactives: top-dose activity change, negative = cytotoxicity, usual class: inhibitors; further: on the % scale 0 is the no-effect control and ±100 the full control effect; nearly all actives have a fitted effect of over 55% in size
#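 First NIH 3T3 cells are plated at 400 cells/well; next compound is pinned in; then plates incubate 48 or 72 hr at 37 °C; finally CellTiter-Glo is added and luminescence read after 10 min.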
# NPR1 antag cnf – hNpr1 antagonism, confirmation assay. Potency, µM (top dose mostly 57.6 µM), for inactives: at the highest dose activity change, negative = inhibition, actives largely listed as inhibitors. shares compounds with NPR1 antag. 1,400 tested, 76% active. HEK293 hNpr1 cGMP GloSensor luminescence, ANP-stimulated. AID 1347044; calls by dose curve; further: nearly all actives have a fitted effect of over 70% in size
# Npr2 selectivity – antagonizes human Npr2, subtype selectivity check; Potency, µM (doses to about 57.6 µM), inactives show at the top dose activity change, negative = inhibition, actives largely listed as inhibitors; shares compounds with NPR1 antag; HEK293 hNpr2 GloSensor cGMP luminescence, CNP-stimulated; 1,400 tested, 67% active; calls by dose curve; further: nearly all actives have a fitted effect of over 70% in size
# FLuc counter – inhibits firefly luciferase, false Npr1 antagonist flag. shares compounds with NPR1 antag. purified FLuc enzyme, luminescence, Km substrate. Potency, µM (doses to about 57.6 µM), for inactives: at the highest dose activity change, negative = inhibition, hits mostly inhibitors. 1,400 tested, 0.7% active. AID 1347047; further: 0% is about no effect
# GloSensor ctrl – control cell line activity, Npr1 antagonist counter-screen | shares compounds with NPR1 antag | HEK293 GloSensor cGMP, SNP-stimulated, luminescence | Potency, µM (series often up to 57.6 µM), for inactives: at the highest dose activity change, negative = inhibition, most hits filed as inhibitors | 1,400 tested, 69% active; calls by dose curve; further: on the % scale 0 is the no-effect control and ±100 the full control effect; nearly all actives have a fitted effect of over 70% in size
# Active calls of the source: *; i = inactive; ? = inconclusive; . = no result shown; [ ] = dose if it differs, or a comment. A selection: hits, their analogues and other compounds. The true share with any hit is near 10%. Unless noted, the call rests on the fitted dose curve; in most records, active means well fitted curve in the direction sought with a large enough effect; inconclusive means small, poorly fitted or top-dose-only effect, or another doubt; inactive means no such curve, though single readings can be large; an effect the other way counts as inactive or inconclusive. Potency means the concentration at half of the fitted maximal effect.
SMILES,Luciferase inh,HEK cytotox,NPR1 antag,GPT2 inhibitor,NIH3T3 tox,NPR1 antag cnf,Npr2 selectivity,FLuc counter,GloSensor ctrl
Cc1cn2nc(C(=O)N3CCCC3)cc2c(=O)[nH]1,i,1.7%,9.9%,1.0%,i,.,.,.,.
Cc1nc2ccccn2c1C(=O)NC(C)c1cnn(-c2ccccn2)c1C (stereo not given),i,?,4.47µM*,i,?,6.11µM*,9.68µM*,6.5%,4.85µM*
CC1=C[C@@H](CN2CCOCC2)[C@H](C(C)C)C[C@H]1Cc1nnc(-c2ccncc2)o1,i,?,?,2.3%[88.5 µM],?,?,-27.0%[86.2 µM],2.5%[86.2 µM],-16.2%[86.2 µM]
Cc1ccc(NC(=O)CN2C(=O)NC3(CCCCC3)C2=O)c(C)c1,i,-4.3%,3.8%,-2.8%,-14.3%,.,.,.,.
CC(C)Cc1ccc(S(=O)(=O)N(C)CC2CCOC2)cc1 (stereo not given),i,?,?,?,-22.4%,.,.,.,.
CC(C)NC(=O)N1CCNc2cnc(Nc3cccc(C(F)(F)F)c3)nc2C1,i,35.5µM*,12.6µM*,-1.8%[88.5 µM],39.8µM*,17.7µM*,22.2µM*,-1.0%[86.2 µM],15.7µM*
O=C(NCc1ccc(Cl)cc1)C1CCc2nnc(-c3cccc(C(F)(F)F)c3)n21 (stereo not given),.,?,.,0.9%,?,.,.,.,.
CCNC(=O)N1CCc2cc(OC)c(OC)cc2C1CNC(=O)c1ccccc1C (stereo not given),i,-17.0%,7.5%,i,-20.7%,.,.,.,.
Cc1nc(-c2ccc(OC3CCN(C(=O)c4cc(C)n(C)n4)C3)cc2)no1 (stereo not given),i,?,?,i,?,?,?,1.2%,?
COc1cccc(-c2noc(CC3CCN(C(=O)CCc4ccccc4)CC3)n2)c1,i,?,12.6µM*,i,?,27.3µM*,24.3µM*,-7.0%,24.3µM*
COc1ccc([S+](=O)([O-])N2CCC3(CC2)OCCN(c2ccc(F)cc2)C3=O)cc1,i,?,?,-12.9%[88.5 µM],?,31.4µM*,?,-1.6%[86.2 µM],31.4µM*
COc1ccc(CC(=O)N2CCCN(S(C)(=O)=O)c3ccccc32)cc1OC,i,-3.6%,-3.3%,i,-12.7%,.,.,.,.
CS(=O)(=O)N1CCc2ccc(C(=O)Nc3ccc(Oc4ccccc4)cc3)cc21,i,?,1.58µM*,-4.5%,-20.9%,2.73µM*,3.43µM*,-0.6%,2.43µM*
CN(C)[C@@H]1[C@@H](NC(=O)C2(S(=O)(=O)c3ccccc3)CC2)[C@H]2CCO[C@H]21,i,i,-10.9%,i,i,.,.,.,.
Clc1cnccc1CN1CCNc2cnc(-c3ccccc3)cc2C1,i,?,28.2µM*,-33.3%[88.5 µM],?,31.4µM*,35.3µM*,-0.7%[86.2 µM],31.4µM*
Cc1cc2c(-c3ccccc3)nc(-c3c(C)noc3C)cc2[nH]1,i,?,4.7%[70.6 µM],?,?,.,.,.,.
O=C(NC1CCN(c2ccnc3ccnn23)C1)c1cccc(Br)c1 (stereo not given),.,?,.,i,-25.5%[138 µM],.,.,.,.
CCC1(CC)CC1C(=O)N1CCC2(CC1)Nc1ccccc1NC2=O (stereo not given),i,?,?,3.8%,?,.,.,.,.

# Assay outcomes from PubChem BioAssay.
